Data reported in PubChem BioAssay (EPA / NIEHS).
The source made the active and inactive calls. Rule for the calls: active = hit-call score of the fitted dose curve at least 0.9, where 1 is the maximum; inactive = score below 0.9.

What was measured:
[1] = target: Transcription factor E2F1 (Homo sapiens) (UniProt Q01094); test: ATG_E2F_CIS: Attagene CIS-FACTORIAL HepG2 Assay for human E2F Transcription Factor 1 (AID 2282935); conditions: HepG2 Attagene cis-reporter, E2F reporter RNA transcripts; actives raise or lower the signal
Transcription factor E2F1 (Homo sapiens), sequence (Q01094 whole entry, looked up): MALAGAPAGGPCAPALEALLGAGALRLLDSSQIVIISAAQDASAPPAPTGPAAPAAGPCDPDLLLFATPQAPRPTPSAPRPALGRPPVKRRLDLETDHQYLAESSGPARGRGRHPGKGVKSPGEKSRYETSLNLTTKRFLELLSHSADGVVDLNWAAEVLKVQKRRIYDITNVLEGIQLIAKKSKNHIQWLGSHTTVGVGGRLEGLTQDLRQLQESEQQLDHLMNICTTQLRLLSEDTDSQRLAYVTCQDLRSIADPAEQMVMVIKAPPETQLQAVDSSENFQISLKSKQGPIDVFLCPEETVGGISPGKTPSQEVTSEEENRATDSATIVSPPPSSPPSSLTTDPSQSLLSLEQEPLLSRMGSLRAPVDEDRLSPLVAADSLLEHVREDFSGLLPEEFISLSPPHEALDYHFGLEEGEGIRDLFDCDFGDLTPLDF
In short: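 Endogenous E2F1 activity read through cis-promoter reporter units transfected into HepG2. After 24 h compound treatment, reporter mRNA measured by RT-PCR, HpaI digestion and capillary electrophoresis. Bidirectional fit versus DMSO.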

[2] = ATG_E_Box_CIS: Attagene CIS-FACTORIAL HepG2 Assay for human Enhancer Box (E-box) (AID 2282936); conditions: HepG2 E-box cis-reporter transcription, actives raise or lower the signal
In short: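 HepG2 cells transiently transfected with multiplexed cis-element reporter units, dosed 24 h; reporter mRNA quantified by RT-PCR, 6-FAM labelling, HpaI digestion and capillary electrophoresis. E-box (USF1) signal fitted bidirectionally vs DMSO.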

[3] = ATG_M_61_CIS: Attagene CIS-FACTORIAL HepG2 Assay for M61 Transcription Factor (Internal Marker) (AID 2282937); conditions: HepG2 Attagene CIS-FACTORIAL M61 internal marker reporter; actives raise or lower the signal
In short: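 Background-control endpoint: HepG2 cells with cis-regulated reporter constructs, 24 h exposure, reporter mRNA detected via fluorescent primer extension and capillary electrophoresis; values from bidirectional fitting with DMSO baseline.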

[4] = ATG_EGR_CIS: Attagene CIS-FACTORIAL HepG2 Assay for human Early Growth Response 1 (EGR1) (AID 2282938); conditions: HepG2 Attagene CIS-FACTORIAL EGR reporter mRNA; actives raise or lower the signal
In short: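 Endpoint derived by bidirectional fitting versus DMSO vehicle. Method: cis-promoter reporter units transfected into HepG2, 24 h dosing, RNA isolation, RT-PCR with 6-FAM primer extension and HpaI digestion, then capillary electrophoresis fluorescence detection.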

[5] = ATG_M_19_CIS: Attagene CIS-FACTORIAL HepG2 Assay for M19 Transcription Factor (Internal Marker) (AID 2282939); conditions: HepG2 Attagene CIS-FACTORIAL M19 internal marker reporter; actives raise or lower the signal
In short: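 Chemical-treated HepG2 (24 h) with MRTU constructs; reporter transcripts detected by fluorescent RT-PCR fragment analysis on capillary electrophoresis. Internal background marker, DMSO as baseline.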

[6] = ATG_ERE_CIS: Attagene CIS-FACTORIAL HepG2 Assay for Estrogen Response Element (ERE) (AID 2282940); conditions: HepG2 ERE cis-reporter, Attagene RNA transcript; actives raise or lower the signal
In short: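 Human liver cells (HepG2) bearing transiently transfected, promoter-regulated reporter units were exposed 24 h. Reporter mRNA induction was detected by capillary electrophoresis of labelled RT-PCR products and fitted bidirectionally to DMSO.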

[7] = ATG_Ets_CIS: Attagene CIS-FACTORIAL HepG2 Assay for human Erythroblast Transformation Specific (ETS) (AID 2282941); conditions: HepG2 ETS cis-reporter transcription, actives raise or lower the signal
In short: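 HepG2 cells transiently transfected with cis-promoter reporter transcription units were dosed for 24 h; reporter mRNA was measured by RT-PCR, 6-FAM primer extension, HpaI digestion and capillary electrophoresis, with bidirectional fitting against DMSO baseline.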

[8] = target: Hepatocyte nuclear factor 3-beta (Homo sapiens) (UniProt Q9Y261); test: ATG_FoxA2_CIS: Attagene CIS-FACTORIAL HepG2 Assay for human Forkhead box A2 (FOXA2) (AID 2282942); conditions: HepG2 cis-reporter transcription factor activity, 24 h; actives raise or lower the signal
Hepatocyte nuclear factor 3-beta (Homo sapiens), sequence (Q9Y261 whole entry, looked up): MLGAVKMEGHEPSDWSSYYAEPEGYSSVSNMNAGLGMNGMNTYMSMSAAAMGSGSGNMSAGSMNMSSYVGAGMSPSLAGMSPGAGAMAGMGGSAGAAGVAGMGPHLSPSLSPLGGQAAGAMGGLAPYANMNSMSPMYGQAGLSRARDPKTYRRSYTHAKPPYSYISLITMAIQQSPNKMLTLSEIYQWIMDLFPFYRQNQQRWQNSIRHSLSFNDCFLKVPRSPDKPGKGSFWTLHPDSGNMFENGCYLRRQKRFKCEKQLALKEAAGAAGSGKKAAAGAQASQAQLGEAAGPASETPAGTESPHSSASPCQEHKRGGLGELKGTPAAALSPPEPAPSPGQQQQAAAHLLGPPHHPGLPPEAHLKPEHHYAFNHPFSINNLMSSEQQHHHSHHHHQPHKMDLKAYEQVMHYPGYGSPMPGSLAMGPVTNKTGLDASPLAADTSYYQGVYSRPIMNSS
In short: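 Measured: reporter mRNA induction or loss in HepG2 transiently carrying multiple cis-regulated reporter units, 24 h after dosing. Quantified by RT-PCR plus capillary electrophoresis, normalised to DMSO.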

[9] = ATG_GATA_CIS: Attagene CIS-FACTORIAL HepG2 Assay for human GATA Binding Protein (AID 2282944); conditions: HepG2 GATA cis-element reporter, Attagene multiplex mRNA; actives raise or lower the signal
In short: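 Transfected cis-reporter HepG2 cells were treated with chemicals for 24 hours. Total RNA was then converted to cDNA, amplified with reporter-specific primers and analysed by fluorescent capillary electrophoresis, using DMSO-treated wells as baseline.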

[10] = ATG_GLI_CIS: Attagene CIS-FACTORIAL HepG2 Assay for human Zinc Finger Protein GLI1 (AID 2282945); conditions: HepG2, Attagene cis-factorial reporter mRNA, GLI element; actives raise or lower the signal
In short: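 Transiently transfected HepG2 cells report endogenous transcription factor activity via cis-element-driven reporter units. After 24 h compound exposure, reporter mRNA was measured by RT-PCR with capillary electrophoresis; bidirectional fitting against DMSO baseline.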

[11] = ATG_ISRE_CIS: Attagene CIS-FACTORIAL HepG2 Assay for human Interferon Regulatory Factor 1 (IRF1) binding to an Interferon-Stimulated Response Element (ISRE) (AID 2282948); conditions: HepG2 ISRE cis-reporter (Attagene), mRNA transcription readout; actives raise or lower the signal
In short: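 HepG2 cells transiently transfected with multiplexed cis-promoter reporter units; after 24 h compound exposure, reporter mRNA quantified by RT-PCR, FAM labelling, HpaI digestion and capillary electrophoresis. Bidirectional fit versus DMSO baseline.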

[12] = ATG_M_32_CIS: Attagene CIS-FACTORIAL HepG2 Assay for M32 Transcription Factor (Internal Marker) (AID 2282949); conditions: HepG2 Attagene cis-factorial M32 reporter, mRNA; actives raise or lower the signal;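 note: background control marker of the multiplexed CIS panel rather than a real target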
In short: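 Fluorescent capillary electrophoresis peaks of HpaI-digested, FAM-labelled RT-PCR reporter products give the signal. Source: transiently transfected human liver HepG2 cells, 24 h after chemical dosing; bidirectional fitting against DMSO.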

[13] = ATG_M_06_CIS: Attagene CIS-FACTORIAL HepG2 Assay for M06 Transcription Factor (Internal Marker) (AID 2282950); conditions: HepG2 Attagene CIS-FACTORIAL M06 internal marker reporter; actives raise or lower the signal
In short: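 Cells (HepG2, transiently carrying cis-driven reporter units) receive chemical for 24 h before RNA isolation. Reporter cDNA is PCR-amplified, FAM-labelled by primer extension, HpaI-digested and sized on a capillary analyser.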

[14] = target: Hypoxia-inducible factor 1-alpha (Homo sapiens) (UniProt Q16665); test: ATG_HIF1a_CIS: Attagene CIS-FACTORIAL HepG2 Assay for human Hypoxia Inducible Factor 1 (HIF1A) (AID 2282951); conditions: HepG2 Attagene cis-factorial HIF1a reporter transcription; actives raise or lower the signal
Hypoxia-inducible factor 1-alpha (Homo sapiens), sequence (Q16665 whole entry, looked up): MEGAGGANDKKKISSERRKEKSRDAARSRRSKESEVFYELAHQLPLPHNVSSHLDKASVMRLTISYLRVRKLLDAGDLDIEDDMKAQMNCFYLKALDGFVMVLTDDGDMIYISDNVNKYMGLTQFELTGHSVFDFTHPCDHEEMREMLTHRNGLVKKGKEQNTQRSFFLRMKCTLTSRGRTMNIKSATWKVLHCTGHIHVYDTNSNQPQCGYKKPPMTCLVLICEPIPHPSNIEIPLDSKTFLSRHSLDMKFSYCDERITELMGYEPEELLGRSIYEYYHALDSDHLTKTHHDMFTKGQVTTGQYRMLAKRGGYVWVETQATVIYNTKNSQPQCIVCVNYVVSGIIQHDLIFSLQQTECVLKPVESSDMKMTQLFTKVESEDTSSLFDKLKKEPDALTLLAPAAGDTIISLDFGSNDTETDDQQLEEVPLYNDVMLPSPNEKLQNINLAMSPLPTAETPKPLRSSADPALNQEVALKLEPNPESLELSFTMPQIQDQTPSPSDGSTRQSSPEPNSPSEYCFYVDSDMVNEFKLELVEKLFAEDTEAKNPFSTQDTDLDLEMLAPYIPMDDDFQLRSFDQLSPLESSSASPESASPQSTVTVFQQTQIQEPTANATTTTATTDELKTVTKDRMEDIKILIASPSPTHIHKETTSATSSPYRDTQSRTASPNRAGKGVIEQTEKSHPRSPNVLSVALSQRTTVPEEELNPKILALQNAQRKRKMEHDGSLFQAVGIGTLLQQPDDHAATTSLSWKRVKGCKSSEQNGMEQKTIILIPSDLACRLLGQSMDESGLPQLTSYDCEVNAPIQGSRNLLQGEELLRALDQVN
In short: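 Dosed 24 h, transfected HepG2 cells yielded total RNA whose reporter transcripts were RT-PCR-amplified and sized by capillary electrophoresis using fluorescent labelling; DMSO defined baseline, with gain and loss of signal both fitted.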

[15] = target: Hepatocyte nuclear factor 6 (Homo sapiens) (UniProt Q9UBC0); test: ATG_HNF6_CIS: Attagene CIS-FACTORIAL HepG2 Assay for human Hepatocyte Nuclear Factor 6 (HNF6) (AID 2282952); conditions: HepG2 Attagene cis-factorial HNF6 reporter transcription; actives raise or lower the signal
Hepatocyte nuclear factor 6 (Homo sapiens), sequence (Q9UBC0 whole entry, looked up): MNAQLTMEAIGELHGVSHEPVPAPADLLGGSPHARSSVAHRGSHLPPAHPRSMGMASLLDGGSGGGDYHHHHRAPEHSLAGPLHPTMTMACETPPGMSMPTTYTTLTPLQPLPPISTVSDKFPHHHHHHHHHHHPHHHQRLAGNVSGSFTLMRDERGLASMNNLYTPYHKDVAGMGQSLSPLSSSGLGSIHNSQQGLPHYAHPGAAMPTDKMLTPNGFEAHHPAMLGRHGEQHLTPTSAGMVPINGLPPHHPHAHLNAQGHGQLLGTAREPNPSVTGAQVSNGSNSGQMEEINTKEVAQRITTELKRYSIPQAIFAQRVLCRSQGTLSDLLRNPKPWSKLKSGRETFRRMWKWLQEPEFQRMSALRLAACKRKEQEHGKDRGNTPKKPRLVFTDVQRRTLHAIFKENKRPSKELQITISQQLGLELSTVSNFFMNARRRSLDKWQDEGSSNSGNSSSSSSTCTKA
In short: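 Transiently transfected HepG2 cells expressing cis-regulated reporter transcription units were exposed to chemical for 24 h in a 24-well format. Reporter transcript abundance was determined by fluorescence capillary electrophoresis.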

[16] = target: Heat shock factor protein 1 (Homo sapiens) (UniProt Q00613); test: ATG_HSE_CIS: Attagene CIS-FACTORIAL HepG2 Assay for human Heat Shock Transcription Factor 1 (HSE) (AID 2282953); conditions: HepG2 HSE cis-reporter, Attagene RNA transcription; actives raise or lower the signal
Heat shock factor protein 1 (Homo sapiens), sequence (Q00613 whole entry, looked up): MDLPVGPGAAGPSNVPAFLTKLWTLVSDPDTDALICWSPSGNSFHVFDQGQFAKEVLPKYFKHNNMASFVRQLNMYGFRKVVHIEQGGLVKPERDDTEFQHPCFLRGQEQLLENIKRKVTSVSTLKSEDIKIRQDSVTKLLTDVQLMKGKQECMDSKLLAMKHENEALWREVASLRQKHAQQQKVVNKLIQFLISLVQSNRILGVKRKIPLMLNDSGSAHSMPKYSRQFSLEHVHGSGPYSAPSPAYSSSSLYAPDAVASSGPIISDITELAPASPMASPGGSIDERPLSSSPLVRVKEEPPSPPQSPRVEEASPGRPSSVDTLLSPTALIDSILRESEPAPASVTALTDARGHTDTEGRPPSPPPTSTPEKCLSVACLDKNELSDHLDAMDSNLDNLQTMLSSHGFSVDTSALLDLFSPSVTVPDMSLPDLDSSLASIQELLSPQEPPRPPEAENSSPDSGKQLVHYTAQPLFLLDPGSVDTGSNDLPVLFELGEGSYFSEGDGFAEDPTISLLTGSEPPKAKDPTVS
In short: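 Liver-derived HepG2 cells carry transiently introduced multiple reporter units governed by cis promoters. Reporter RNA measured 24 h post-dose through reverse transcription, PCR amplification, fluorescent labelling and capillary electrophoresis, normalised to DMSO.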

[17] = ATG_MRE_CIS: Attagene CIS-FACTORIAL HepG2 Assay for human Metal Responsive Element (MRE) (AID 2282954); conditions: HepG2 MRE cis-reporter transcription, Attagene multiplex; actives raise or lower the signal
In short: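 HepG2 cells transiently transfected with cis-element-driven reporter units; mRNA measured 24 h after dosing. Reporter transcripts quantified by RT-PCR, FAM labelling, HpaI digestion and capillary electrophoresis; bidirectional fit versus DMSO.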

[18] = ATG_GRE_CIS: Attagene CIS-FACTORIAL HepG2 Assay for human Glucocorticoid Response Elements (GRE) (AID 2282947); conditions: HepG2 GRE cis-reporter, Attagene multiplex mRNA; actives raise or lower the signal
In short: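 Transiently transfected HepG2 cells carrying GRE cis-reporter units (endogenous TF activity) dosed 24 h; reporter mRNA quantified by RT-PCR, 6-FAM labelling, HpaI digestion and capillary electrophoresis. Bidirectional fit versus DMSO baseline.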

[19] = target: Bile acid receptor (Homo sapiens) (UniProt Q96RI1); test: ATG_IR1_CIS: Attagene CIS-FACTORIAL HepG2 Assay for human Nuclear Receptor Subfamily 1 Group H Member 4 (NR1H4), IR1 submotif (AID 2282946); conditions: IR1 reporter transcription, actives raise or lower the signal
Bile acid receptor (Homo sapiens), sequence (Q96RI1 whole entry, looked up): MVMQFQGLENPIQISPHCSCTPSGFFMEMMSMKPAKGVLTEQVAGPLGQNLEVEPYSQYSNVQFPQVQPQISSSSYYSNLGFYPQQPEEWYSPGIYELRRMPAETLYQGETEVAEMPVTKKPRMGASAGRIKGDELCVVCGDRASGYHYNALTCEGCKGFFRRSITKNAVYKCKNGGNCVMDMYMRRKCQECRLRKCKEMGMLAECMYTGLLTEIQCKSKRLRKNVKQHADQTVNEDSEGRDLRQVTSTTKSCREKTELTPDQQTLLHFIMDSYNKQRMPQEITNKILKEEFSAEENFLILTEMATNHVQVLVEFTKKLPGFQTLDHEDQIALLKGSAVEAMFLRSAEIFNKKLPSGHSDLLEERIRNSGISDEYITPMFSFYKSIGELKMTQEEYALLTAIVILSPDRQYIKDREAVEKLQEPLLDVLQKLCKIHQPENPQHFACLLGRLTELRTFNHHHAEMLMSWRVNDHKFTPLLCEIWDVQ
In short: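 HepG2 cells transiently transfected with multiple cis-promoter-driven reporter units to measure endogenous transcription factor activity; 24 h exposure. Reporter mRNA read by RT-PCR, FAM labelling, HpaI digestion and capillary electrophoresis. Bidirectional fit versus DMSO.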

Measured: AC50

O=C(O)C(F)(OC(F)(F)C(F)(OC(F)(F)C(F)(F)C(F)(F)F)C(F)(F)F)C(F)(F)F (stereo not given)
inactive: [1] | [2] | [3] | [4] | [5] | [6] | [7] | [8] | [9] | [10] | [11] | [12] | [13] | [14] | [15] | [16] | [17]

FC(F)(F)C(F)(F)C(F)(F)C(F)(F)C(F)(F)CCI
inactive: [1] | [2] | [3] | [4] | [5] | [7] | [8] | [9] | [10] | [18] | [11] | [12] | [13] | [14] | [15] | [16] | [17]
active: [6] 51.2 µM

N=C(N)C(F)(F)C(F)(F)C(F)(F)C(F)(F)C(F)(F)C(F)(F)C(F)(F)F
active: [1] 199 µM | [2] 68.5 µM | [6] 38.6 µM | [9] 243 µM | [14] 242 µM
inactive: [3] | [4] | [5] | [7] | [8] | [10] | [18] | [11] | [12] | [13] | [15] | [16] | [17]

FC(F)(Br)C(F)(F)C(F)(F)C(F)(F)C(F)(F)C(F)(F)Br
inactive: [1] | [2] | [3] | [4] | [5] | [7] | [8] | [9] | [10] | [18] | [11] | [12] | [13] | [14] | [15] | [16] | [17]
active: [6] 8.15 µM

CCCCCCC(C)OC(=O)CCCCC(=O)OC(C)CCCCCC (stereo not given)
inactive: [1] | [2] | [3] | [4] | [5] | [6] | [7] | [8] | [9] | [10] | [19] | [11] | [12] | [13] | [14] | [15] | [16] | [17]

CC(CCl)OP(=O)(OC(C)CCl)OC(C)CCl (stereo not given)
inactive: [1] | [2] | [3] | [4] | [5] | [6] | [7] | [8] | [9] | [10] | [19] | [11] | [12] | [13] | [14] | [15] | [16] | [17]

CC(C)=CCCC(C)CCOC(=O)C(C)C (stereo not given)
inactive: [1] | [2] | [3] | [4] | [5] | [6] | [7] | [8] | [9] | [10] | [19] | [11] | [12] | [13] | [14] | [15] | [16] | [17]
